Source: the supplement of paper PMC13380429
Unmarked numbers belong to inactive results.

System: Vero E6 infected with SARS-CoV-2
Assay: inhibition of SARS-CoV-2 cytopathic effect; higher = more antiviral protection, active = above 15
Conditions: 48 h

SMILES | inhibition of SARS-CoV-2 cytopathic effect (1 nM) | inhibition of SARS-CoV-2 cytopathic effect (8.33 nM) | inhibition of SARS-CoV-2 cytopathic effect (100 nM) | inhibition of SARS-CoV-2 cytopathic effect (833.33 nM) | inhibition of SARS-CoV-2 cytopathic effect (10000 nM)
O=C1C[C@@H](c2ccc(O)cc2)Oc2cc(O)cc(O)c21 [naringenin] | -1.9% | 0.02% | -0.05% | 0.5% | 0.31%
CCc1ccc(/C=C/C(=O)Nc2ccc(C(C)=O)cc2)o1 [heclin] | -2.06% | -1.28% | -7.85% | -6.86% | -5.66%
CC(CCc1ccccc1)NCC(O)c1ccc(O)c(C(N)=O)c1 (stereo not given) [labetalol] | -0.33% | 0.13% | 0.47% | 0.67% | -2.41%
C[C@H](Oc1cc(-c2cnn(C3CCNCC3)c2)cnc1N)c1c(Cl)ccc(F)c1Cl [crizotinib-(S)] | 0.35% | -0.2% | -0.33% | -0.47% | 54.7% (active)
NC(=O)N/N=C/c1ccc(Oc2ccc(F)cc2)cc1 | -1.46% | -1.91% | -0.81% | 1.11% | 3.26%
Cn1c(=O)c2c(ncn2CC(=O)O)n(C)c1=O [acefylline] | -0.43% | 3.14% | 12.4% | 0.66% | 0.73%
COc1ccc(-c2cc(=S)ss2)cc1 [anethole-trithione] | 1.7% | -0.29% | 1.29% | -1.2% | 2.76%
CN1[C@@H]2CC[C@H]1C[C@@H](OC(c1ccccc1)c1ccccc1)C2 [benztropine-mesylate] | 1.74% | -0.55% | 1.26% | -8.96% | -7.74%
CC(C)[C@H](C(=O)Nc1ccc(C(=O)NO)cc1)c1ccccc1 | 3.84% | 0.31% | -0.75% | 1.02% | 0.89%
NC1CCN(c2nc3c(cc2F)c(=O)c(C(=O)O)cn3-c2ccc(F)cc2F)C1 (stereo not given) [tosufloxacin] | -2.93% | 0.34% | -3.49% | -3.32% | -0.08%
O=C(OCCN1CCOCC1)c1cccnc1Nc1cccc(C(F)(F)F)c1 [morniflumate] | -1.61% | -3.25% | -3.87% | -4.12% | -5.47%
COC(=O)[C@@H](N)CS [mecysteine] | 2.04% | -0.66% | -0.44% | 2.25% | 2.07%
NNC(=O)c1ccncc1 [isoniazid] | -3.24% | 0.31% | 0.58% | 3.21% | -1.15%
CC1/C=C/C=C/C=C/C=C/C=C/C=C/C=C/C(OC2O[C@H](C)[C@@H](O)[C@H](N)[C@@H]2O)CC(O)C(C(=O)O)C(O)CC(=O)CC(O)CC(O)CC(O)CC(=O)CCCC(=O)CC(=O)OC1C(C)CC(C)C(O)CC(=O)c1ccc(N)cc1 (stereo not given in full) [candicidin] | -0.52% | 4.78% | 3.57% | 4.79% | -2.56%
Cn1c(=O)cc(N2CCC[C@@H](N)C2)n(Cc2cc(F)ccc2C#N)c1=O [trelagliptin] | -1.51% | 0.34% | 1.49% | -0.45% | 3.01%
NS(=O)(=O)c1cc(-c2nnn[nH]2)c(NCc2cccs2)cc1Cl [azosemide] | 2.38% | -0.55% | 3.16% | 9.99% | -3.43%
CC(C)(Oc1ccc(C(=O)c2ccc(Cl)cc2)cc1)C(=O)O [fenofibric-acid] | 0.66% | -0.84% | 0.44% | 1.29% | -0.37%
CS(=O)(=O)OC[C@H](O)[C@@H](O)COS(C)(=O)=O [treosulfan] | 0.41% | 0.48% | -0.46% | 0.71% | 1.56%
O=C1C2C=Nc3ccccc3C2=NN1c1ccc(Cl)cc1 (stereo not given) | 0.17% | -0.02% | 1.99% | 3.3% | -0.09%
CCn1ccnc1CC1COc2ccccc2O1 (stereo not given) [imiloxan] | 2% | -0.87% | -0.32% | 4.69% | -0.13%

SMILES | inhibition of SARS-CoV-2 cytopathic effect (1 nM) | inhibition of SARS-CoV-2 cytopathic effect (8.33 nM) | inhibition of SARS-CoV-2 cytopathic effect (100 nM) | inhibition of SARS-CoV-2 cytopathic effect (833.33 nM) | inhibition of SARS-CoV-2 cytopathic effect (10000 nM)
CNCCC(Oc1ccc(C(F)(F)F)cc1)c1ccccc1 (stereo not given) [fluoxetine] | -10.3% | 0.27% | -2.53% | -3.36% | -9.56%
CC(C)(C)C(=O)/C(=N/c1ccc(Cl)cc1)NNc1ccc(Cl)cc1 | 1.8% | -0.69% | 1.03% | 0.66% | -7%
Brc1ccc(NC2C3CC4CC(C3)CC2C4)cc1 (stereo not given) [bromantan] | -1.24% | -0.71% | -0.8% | 0.76% | 1.67%
COc1cccc(Nc2ncnn3ccc(CN4CC[C@@H](N)[C@H](O)C4)c23)c1 | -0.26% | 0.1% | -6.81% | -16.4% | -22.6%
NC(=S)N/N=C/c1coc2ccccc2c1=O.[Cl][Cu][Cl] | 0.84% | -0.38% | 1.98% | -0.55% | 2.4%
Cn1c([N+](=O)[O-])cnc1COC(N)=O [ronidazole] | 2.87% | 0.97% | 1.04% | 2.17% | 2.12%
CC(=O)Nc1ccccc1 [acetanilide] | -1.3% | 2.8% | 1.67% | 1.23% | 0.69%
O=C(O)CNC(=O)c1ccccc1 [hippuric-acid] | -0.58% | 1.5% | 3.97% | 1.76% | 0.17%
O=C(Nc1ccc(Oc2ccc(Cl)cn2)c(Cl)c1)c1ccccn1 | 0.81% | -0.54% | 1.75% | -3.64% | 0.26%
COc1cccc(-c2cc(F)ccc2[C@H]2Cc3nc(N)nc(C)c3C(=O)N2)n1 | -0.35% | 0.26% | -1.38% | -0.51% | -10.9%
CN(C)CC/C=C1\c2ccccc2CSc2ccccc21 [dosulepin] | -1.78% | 1.37% | 5.41% | -0.17% | -8.17%
O=C1CNC(=O)CN1 [piperazinedione] | -1.5% | -0.79% | -1.97% | -2.42% | -2.4%
CCN1CCN(Cc2ccc(-c3cc4c(N[C@H](C)c5ccccc5)ncnc4[nH]3)cc2)CC1 | 1.55% | 0.57% | -1.71% | -10.4% | -16%
CCCCCCCCCC(=O)OCCN1CCN(CCCN2c3ccccc3Sc3ccc(C(F)(F)F)cc32)CC1 [fluphenazine-decanoate] | -6.37% | -5.38% | -8.72% | -10.3% | -9.75%
CC(C)c1ccc(CC(=O)N2CCC[C@@H](c3cccc(OC(C)(C)C(=O)O)c3)C2)cc1 | 0.54% | 0.54% | -0.36% | 1.87% | -0.15%
CC[C@H]1[C@@H]2C[C@H]3[C@@H]4N(C)c5ccccc5[C@]45C[C@@H]([C@@H]2[C@H]5O)N3[C@@H]1O [ajmaline] | -1.1% | -2.42% | 0.36% | 0.5% | -1.16%
OC[C@H]1O[C@@H](O[C@@H]2[C@@H](CO)OC(O)(CO)[C@H]2O)[C@H](O)[C@@H](O)[C@H]1O (mixture of isomers) [lactulose] | 1.11% | 0.23% | -0.45% | -1.79% | 1.61%
COc1c(OCCCN2CCOCC2)ccc2c1N=C(NC(=O)c1cnc(N)nc1)N1CCN=C21 [copanlisib] | -2.48% | -1.99% | -3.58% | -5.18% | -12.2%
CC(C)[N+](C)(CCOC(=O)C1c2ccccc2Oc2ccccc21)C(C)C [propantheline] | 0.61% | 0.91% | -0.81% | -1.32% | -0.04%
C=CC[N@@+]12CC[C@@]34c5ccccc5N5/C=C6/[C@H]7C[C@H]8[C@@]9(CC[N@@+]8(CC=C)C/C7=C/CO)c7ccccc7N(/C=C(/[C@@H](C[C@@H]31)/C(=C\CO)C2)[C@H]54)[C@@H]69 [alcuronium] | 1.2% | -0.77% | -0.24% | -0.81% | 4.13%
